Experimental data as given in PubChem BioAssay (NCI).
This is part of a sample that, as a whole, favours compounds with a hit. Of some 83,000 tested, about 20% had one in any assay.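 Compound tested at a single concentration for 48 hours in 96-well plates; a percent growth value below 10 was scored as active.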 Values without a mark were called inactive. Active and inactive are the calls of the source.

Experiments:
Assay in all cases: NCI-60 one-dose screen, 48 h (100 = growth as untreated, 0 = no growth, -100 = all killed)
Conditions in all cases: 10 µM unless noted
[1] = system: NCI-H23 lung
[2] = system: NCI-H226 lung
[3] = system: NCI-H322M lung
[4] = system: HOP-62 NSCLC
[5] = system: NCI-H460 lung
[6] = system: HOP-92 NSCLC
[7] = system: NCI-H522 lung
[8] = system: A549/ATCC NSCLC
[9] = system: 786-0 renal
[10] = system: COLO 205 colon
[11] = system: DU-145 prostate
[12] = system: K-562 leukemia
[13] = system: MALME-3M melanoma
[14] = system: MDA-MB-231 breast
[15] = system: RXF 393 renal
[16] = system: SF-268 CNS
[17] = system: SF-295 CNS
[18] = system: SF-539 CNS
[19] = system: UACC-257 melanoma
[20] = system: M14 melanoma

SMILES	growth [1]	growth [2]	growth [3]	growth [4]	growth [5]	growth [6]	growth [7] [%]	growth [8]	growth [9]	growth [10]	growth [11]	growth [12] [%]	growth [13]	growth [14]	growth [15]	growth [16]	growth [17]	growth [18]	growth [19]	growth [20]
CN1C(=O)C(O)(CC(=O)c2cc3ccccc3oc2=O)c2ccccc21 (stereo not given)	93.3%	81%	103%	97%	114%	110%	92.7	111%	105%	114%	137%	72.7	94.7%	91.8%	122%	98.8%	96.3%	93.3%	109%	94.2%
COc1ccc(C(=O)c2c(N)c(C#N)cn2-c2ccc([N+](=O)[O-])cc2)cc1	103%	102%	100%	83.4%	108%	102%	85.1	103%	109%	105%	109%	104	102%	99%	94.2%	99.6%	91.9%	95.7%	111%	113%
O=C(CSc1nnc(-c2ccc(-c3nc4ccccc4[nH]3)cc2)o1)Nc1ccc(Br)cc1	1.35% (active)	74.4%	36.8%	3.07% (active)	-55.2% (active)	9.82% (active)	12.8	0.989% (active)	-40.9% (active)	51.7%	13.8%	11	31.9%	-29.1% (active)	-62% (active)	48.7%	53.8%	-89.8% (active)	61.9%	-0.614% (active)
Cc1oc(-c2ccccc2)nc1CN[C@@H]1C[C@@H]2C[C@H]([C@H]1C)C2(C)C	-30% (active)	-29.8% (active)	57.9%	75%	4.28% (active)	-11.4% (active)	30.8	50.9%	21.8%	-69.3% (active)	65.5%	11.6	-61.7% (active)	35.2%	-78.7% (active)	80.8%	11%	14.8%	8.4% (active)	-63.1% (active)
O=C(Cn1c(-c2ccccc2)nc2ccccc21)N=Nc1c(O)[nH]c2ccc(Cl)cc12	20.8%	-62.1% (active)	5% (active)	-58.6% (active)	3.44% (active)	-41.7% (active)	40.5	6.42% (active)	-18.5% (active)	-40.3% (active)	6.32% (active)	10.6	5.8% (active)	-42% (active)	-63.8% (active)	7.18% (active)	-40% (active)	-46.6% (active)	36.5%	14.9%
COc1ccc(-c2cc(C(=O)Oc3ccc(C=O)cc3OC)nn2-c2ccc(S(C)(=O)=O)cc2)cc1	96%	104%	106%	104%	105%	110%	68.3	105%	113%	133%	110%	96.1	105%	94.3%	122%	103%	110%	106%	115%	117%
Cc1ccc(C2CC(c3ccc(S(=O)(=O)NCCNc4nc(N(C)C)nc(N5CCOCC5)n4)cc3)=Nc3c(N)nc(N)nc3N2)cc1 (stereo not given)	72%	63.8%	77.3%	63.9%	53.6%	-9.13% (active)	80.1	62.2%	32.8%	72.3%	66%	22.8	57.3%	31%	10.6%	45.2%	32.7%	43.8%	72.6%	44.7%
